{"source": "the supplement of paper PMC4166925", "note": "± gives the standard deviation of the averaged measurements. Whole data set: some 33,000 sequences, median “E-score (dimensionless, -0.5 to 0.5)” near -0.046, cut for the highest 2% near 0.36. Many of the other results were omitted from the sample, so the highest values are more common in it than they were."}
{"test_system": "T1, SpTbr T-box DNA-binding domain (GST fusion)", "T1 sequence": "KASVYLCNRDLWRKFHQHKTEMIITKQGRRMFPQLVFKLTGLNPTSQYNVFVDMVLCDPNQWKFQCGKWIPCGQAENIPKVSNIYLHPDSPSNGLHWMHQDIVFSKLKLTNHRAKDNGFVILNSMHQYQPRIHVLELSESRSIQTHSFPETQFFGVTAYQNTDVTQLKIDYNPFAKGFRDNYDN", "test": "PBM E-score of 8-mer (E-score (dimensionless, -0.5 to 0.5)); Tbr is Tbrain of the sea star Patiria miniata (Pm) or the sea urchin Strongylocentrotus purpuratus (Sp); higher = stronger binding preference", "details": "the construct has about 5 more residues each side", "procedure,_shortened": "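Primer extension turned Universal Agilent oligonucleotide arrays double-stranded. They were incubated with 200 nM protein in PBS (pH 7.5); the protein was a GST-fused Tbr T-box DNA-binding domain expressed in BL21 E. coli at 20 °C and purified on glutathione. Every ungapped 8-mer was scored from the scanned, quantified probe intensities, and the Universal PBM Analysis Suite gave each an enrichment E-score averaged over duplicate arrays.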"}
{"sequence": "CCTGTGCG", "PBM E-score of 8-mer": "0.125 ± 0.025"}
{"sequence": "GGTCTACA", "PBM E-score of 8-mer": "-0.0571 ± 0.025"}
{"sequence": "GGTCTCGA", "PBM E-score of 8-mer": "-0.115 ± 0.014"}
{"sequence": "TGTGCGAA", "PBM E-score of 8-mer": "0.458 ± 0.0092"}
{"sequence": "CTGTGTGC", "PBM E-score of 8-mer": "0.000685 ± 0.012"}
{"sequence": "GGTAGCTA", "PBM E-score of 8-mer": "-0.314 ± 0.032"}
{"sequence": "CTTGCGAA", "PBM E-score of 8-mer": "0.343 ± 0.019"}
{"sequence": "AGCGCGAT", "PBM E-score of 8-mer": "0.276 ± 0.009"}
{"sequence": "ATGCGCTC", "PBM E-score of 8-mer": "-0.175 ± 0.02"}
{"sequence": "CGTTGGGC", "PBM E-score of 8-mer": "-0.255 ± 0.022"}
{"sequence": "CAAGGATA", "PBM E-score of 8-mer": "-0.175 ± 0.043"}
{"sequence": "AGAAGGTG", "PBM E-score of 8-mer": "0.386 ± 0.015"}
{"sequence": "ACTTGTCA", "PBM E-score of 8-mer": "0.4189 ± 0.00086"}
{"sequence": "ACACATAG", "PBM E-score of 8-mer": "0.306 ± 0.018"}
{"sequence": "TAAAGCTA", "PBM E-score of 8-mer": "-0.171 ± 0.036"}
{"sequence": "CCTATCGA", "PBM E-score of 8-mer": "0.042 ± 0.12"}
{"sequence": "AAGGGTGA", "PBM E-score of 8-mer": "0.136 ± 0.04"}
{"sequence": "TGCGAAAA", "PBM E-score of 8-mer": "0.383 ± 0.038"}
{"sequence": "AGCGTGAT", "PBM E-score of 8-mer": "0.28 ± 0.022"}
{"sequence": "CTACCGTC", "PBM E-score of 8-mer": "-0.191 ± 0.04"}
{"sequence": "ACACTTGG", "PBM E-score of 8-mer": "0.367 ± 0.022"}
{"sequence": "CTCGCGCC", "PBM E-score of 8-mer": "0.412 ± 0.031"}
{"sequence": "AGCTACAA", "PBM E-score of 8-mer": "-0.161 ± 0.011"}
{"sequence": "ACAGCCAA", "PBM E-score of 8-mer": "0.00932 ± 0.037"}
{"sequence": "ATTGTGAG", "PBM E-score of 8-mer": "0.25 ± 0.035"}
{"sequence": "CGTGTCTA", "PBM E-score of 8-mer": "0.135 ± 0.05"}
{"sequence": "TGTGTGAA", "PBM E-score of 8-mer": "0.4829 ± 0.004"}
{"sequence": "TACCTCCA", "PBM E-score of 8-mer": "-0.0368 ± 0.093"}
{"sequence": "AACTGTTA", "PBM E-score of 8-mer": "0.284 ± 0.03"}
{"sequence": "ACAGCCCT", "PBM E-score of 8-mer": "-0.109 ± 0.054"}
{"sequence": "GCATCTAA", "PBM E-score of 8-mer": "-0.0797 ± 0.077"}
{"sequence": "AACACCGG", "PBM E-score of 8-mer": "0.118 ± 0.015"}
{"sequence": "GCATAGAA", "PBM E-score of 8-mer": "-0.126 ± 0.09"}
{"sequence": "CATGAAGC", "PBM E-score of 8-mer": "-0.112 ± 0.013"}
{"sequence": "AACAGGTG", "PBM E-score of 8-mer": "0.364 ± 0.028"}
{"sequence": "ATTGTGAA", "PBM E-score of 8-mer": "0.317 ± 0.067"}
{"sequence": "AATGACAG", "PBM E-score of 8-mer": "0.0199 ± 0.049"}
{"sequence": "CAGCGCGA", "PBM E-score of 8-mer": "0.199 ± 0.0059"}
{"sequence": "CATAACAC", "PBM E-score of 8-mer": "0.405 ± 0.028"}
{"sequence": "AGACACTC", "PBM E-score of 8-mer": "0.129 ± 0.029"}
{"sequence": "GTCATAAA", "PBM E-score of 8-mer": "-0.00255 ± 0.054"}
{"sequence": "CACACCTG", "PBM E-score of 8-mer": "0.479 ± 0.0072"}
{"sequence": "GGAGCGCC", "PBM E-score of 8-mer": "0.0178 ± 0.0015"}
{"sequence": "CGTGTCAC", "PBM E-score of 8-mer": "0.362 ± 0.034"}
{"sequence": "AGACCATG", "PBM E-score of 8-mer": "-0.0594 ± 0.025"}
{"sequence": "CAGGTCTA", "PBM E-score of 8-mer": "-0.191 ± 0.055"}
{"sequence": "GGCCACAA", "PBM E-score of 8-mer": "0.0675 ± 0.11"}
{"sequence": "GGTTATCA", "PBM E-score of 8-mer": "0.0778 ± 0.034"}
{"sequence": "ATGTGTCC", "PBM E-score of 8-mer": "0.144 ± 0.014"}
{"sequence": "GGTGTCAA", "PBM E-score of 8-mer": "0.4808 ± 0.0038"}
{"sequence": "GCTTTACA", "PBM E-score of 8-mer": "0.0266 ± 0.031"}
{"sequence": "CCAACACC", "PBM E-score of 8-mer": "0.4264 ± 0.0023"}
{"sequence": "CTTACGCC", "PBM E-score of 8-mer": "0.177 ± 0.0022"}
{"sequence": "AGATGTGC", "PBM E-score of 8-mer": "0.161 ± 0.011"}
{"sequence": "AATGCGAT", "PBM E-score of 8-mer": "0.0396 ± 0.031"}
{"sequence": "GAACGAGC", "PBM E-score of 8-mer": "-0.187 ± 0.063"}
{"sequence": "ACGCAACA", "PBM E-score of 8-mer": "0.121 ± 0.024"}
{"sequence": "ATCGCTCG", "PBM E-score of 8-mer": "-0.0361 ± 0.046"}
{"sequence": "CCCACACA", "PBM E-score of 8-mer": "0.199 ± 0.038"}
{"sequence": "ACACATAT", "PBM E-score of 8-mer": "0.407 ± 0.0072"}
{"sequence": "CTTTTTCC", "PBM E-score of 8-mer": "-0.132 ± 0.081"}
{"sequence": "CACACAGG", "PBM E-score of 8-mer": "0.244 ± 0.0081"}
{"sequence": "CACCTGCC", "PBM E-score of 8-mer": "0.3954 ± 0.00044"}
{"sequence": "AAACGTGG", "PBM E-score of 8-mer": "0.144 ± 0.0096"}
{"sequence": "GCTCACAA", "PBM E-score of 8-mer": "0.174 ± 0.018"}
{"sequence": "CATGCGCG", "PBM E-score of 8-mer": "0.221 ± 0.023"}
